Measurements reported in the supplement of paper PMC6607015.
Counter-ions that a name gives are not always drawn.

test system: A431; experiment: LBPA endosome anti-LBPA integrated intensity (sum per cell), Z-score; higher = more LBPA staining; conditions: compound concentration in added solution (µM; 5 µl added to 20 µl cells): 10; 18 h
Outline: (§1)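 HeLa MZ or A431 cells (3,500/well in 20 µl) were seeded onto 5 µl of 10 µM compound solution in duplicate 384-well imaging plates, incubated 18 h, then fixed in 4% PFA. Cells were stained with 6C4 anti-LBPA antibody, filipin, propidium iodide and CellTracker green, and four 20× images were taken per well. MetaXpress segmentation gave per-cell integrated LBPA or filipin intensity, either whole-cell or within LBPA endosomes. Values are Z-scores normalised in AcuityXpress.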

Row | SMILES | LBPA endosome anti-LBPA integrated intensity (z-score)
1 | C[N+](C)(C)CCCCCCCCCC[N+](C)(C)C [Decamethonium bromide] | -0.547
2 | CC(C)c1c(CN(C)C(C)Cc2ccccc2)n(C)n(-c2ccccc2)c1=O (stereo not given) [Famprofazone] | -0.355
3 | C[C@]12Cc3c[nH]nc3C[C@@H]1CC[C@@H]1[C@@H]2CC[C@@]2(C)[C@H]1CC[C@]2(C)O [Stanozolol] | 0.154
4 | c1ccc2c(c1)OCC(C1=NCCN1)O2 (stereo not given) [Idazoxan hydrochloride] | -0.313
5 | NCCc1c[nH]c2ccc(O)cc12 [Serotonin hydrochloride] | -0.716
6 | CC[N+]1(C)CCCC(OC(=O)C(O)(c2ccccc2)c2ccccc2)C1 (stereo not given) [Pipenzolate bromide] | -0.28
7 | O=C(CCCN1CCC(n2c(=O)[nH]c3ccccc32)CC1)c1ccc(F)cc1 [Benperidol] | 2.05
8 | CC(C)C[C@H]1C(=O)N2CCC[C@H]2[C@]2(O)O[C@](NC(=O)[C@@H]3C=C4c5cccc6[nH]c(Br)c(c56)C[C@H]4N(C)C3)(C(C)C)C(=O)N12 [Bromocryptine mesylate] | 0.99
9 | CC(C)CC(N(C)C)C1(c2ccc(Cl)cc2)CCC1 (stereo not given) [Sibutramine HCl] | -0.608
10 | CNC(=O)Oc1ccc2c(c1)[C@]1(C)CCN(C)[C@@H]1N2C [Eserine sulfate, physostigmine sulfate] | -0.59
11 | CN1[C@@H]2CC[C@H]1C[C@@H](OC1c3ccccc3CCc3ccccc31)C2 [Deptropine citrate] | 3.21
12 | O=[N+]([O-])c1cc([As](=O)(O)O)ccc1O [Roxarsone] | -0.422
13 | O=c1[nH]c2ccccc2n1CCCN1CCC(n2c(=O)[nH]c3cc(Cl)ccc32)CC1 [Domperidone] | 2.25
14 | Cc1cccc(C)c1NC1=NCCCS1 [Xylazine] | -0.493
15 | Cc1cc(C(C#N)c2ccc(Cl)cc2)c(Cl)cc1NC(=O)c1cc(I)cc(I)c1O (stereo not given) [Closantel] | -0.54
16 | C=C(C)[C@@H]1[C@H]2OC(=O)[C@@H]1[C@]1(O)C[C@H]3O[C@]34C(=O)O[C@H]2[C@]14C [Picrotoxinin] | -0.582
17 | C[N+]1(C)[C@@H]2CC[C@H]1C[C@@H](OC(=O)C(CO)c1ccccc1)C2 (stereo not given in full) [Methylatropine nitrate] | -0.382
18 | Oc1ccc2c3c1O[C@H]1[C@@H](O)CC[C@@]4(O)[C@@H](C2)N(CC2CCC2)CC[C@]314 [Nalbuphine hydrochloride] | -0.515

Row | SMILES | LBPA endosome anti-LBPA integrated intensity (z-score)
19 | C[N+]12CCC(CC1)C(OC(=O)C(O)(c1ccccc1)c1ccccc1)C2 (stereo not given) [Clidinium bromide] | -0.478
20 | C#CCN(C)[C@H](C)Cc1ccccc1 [Selegiline hydrochloride] | -0.688
21 | NC(=O)C[S+]([O-])C(c1ccccc1)c1ccccc1 (stereo not given) [Modafinil] | -0.574
22 | CCN(CC)C(C)C(=O)c1ccccc1 (stereo not given) [Amfepramone hydrochloride] | -0.552
23 | CCC1(CC)C(=O)C=CNC1=O [Pyrithyldione] | -0.626
24 | CCCC(C)(COC(N)=O)COC(=O)NC(C)C (stereo not given) [Carisoprodol] | -0.659
25 | C[C@@H]1CN([C@H]2CC[C@](C#N)(c3ccc(F)cc3)CC2)CC[C@]1(C(=O)O)c1ccccc1 [Levocabastine hydrochloride] | -0.412
26 | CC(C)(N)Cc1ccccc1 [Phentermine hydrochloride] | -0.333
27 | C(#CCN1CCCC1)CN1CCCC1 [Tremorine dihydrochloride] | -0.282
28 | Clc1ccc(C(OCCN2CCCCC2)c2ccccc2)cc1 (stereo not given) [Cloperastine hydrochloride] | 3.12
29 | NCCC(O)C(=O)NC1CC(N)C(OC2OC(CN)C(O)[C@H](O)[C@@H]2N)[C@H](OC2O[C@H](CO)[C@@H](O)[C@@H]2O)[C@@H]1O (stereo not given in full) [Butirosin disulfate salt] | -0.571
30 | O=c1[nH]oc2c1CCNC2 [THIP Hydrochloride] | -0.526
31 | CC(=O)NC1CCSC1=O (racemic) [N-Acetyl-DL-homocysteine Thiolactone] | -0.475
32 | C[N+]1(C)CCCC(OC(=O)C(O)(c2ccccc2)c2ccccc2)C1 (stereo not given) [Mepenzolate bromide] | -0.582
33 | CCCC(C)C1(CC)C(=O)NC(=O)NC1=O (stereo not given) [Pentobarbital] | -0.683
34 | C[C@]12CC[C@@H](O)C[C@@H]1CC[C@@H]1[C@@H]2CC[C@]2(C)C(=O)CC[C@@H]12 [Androsterone] | -0.387
35 | CCC1(C)CC(=O)NC(=O)C1 [Bemegride] | -0.67

test system: HeLa MZ; experiment: as above; conditions: compound concentration in added solution (µM; 5 µl added to 20 µl cells): 10; 18 h
Outline: as §1

Row | SMILES | LBPA endosome anti-LBPA integrated intensity (z-score)
36 | C[N+](C)(C)CCCCCCCCCC[N+](C)(C)C [Decamethonium bromide] | -1.08
37 | CC(C)c1c(CN(C)C(C)Cc2ccccc2)n(C)n(-c2ccccc2)c1=O (stereo not given) [Famprofazone] | -0.241
38 | C[C@]12Cc3c[nH]nc3C[C@@H]1CC[C@@H]1[C@@H]2CC[C@@]2(C)[C@H]1CC[C@]2(C)O [Stanozolol] | 1.15
39 | c1ccc2c(c1)OCC(C1=NCCN1)O2 (stereo not given) [Idazoxan hydrochloride] | 0.376
40 | NCCc1c[nH]c2ccc(O)cc12 [Serotonin hydrochloride] | -1.58
41 | CC[N+]1(C)CCCC(OC(=O)C(O)(c2ccccc2)c2ccccc2)C1 (stereo not given) [Pipenzolate bromide] | 0.585
42 | O=C(CCCN1CCC(n2c(=O)[nH]c3ccccc32)CC1)c1ccc(F)cc1 [Benperidol] | 1.55
43 | CC(C)C[C@H]1C(=O)N2CCC[C@H]2[C@]2(O)O[C@](NC(=O)[C@@H]3C=C4c5cccc6[nH]c(Br)c(c56)C[C@H]4N(C)C3)(C(C)C)C(=O)N12 [Bromocryptine mesylate] | 2.32
44 | CC(C)CC(N(C)C)C1(c2ccc(Cl)cc2)CCC1 (stereo not given) [Sibutramine HCl] | 0.271
45 | CNC(=O)Oc1ccc2c(c1)[C@]1(C)CCN(C)[C@@H]1N2C [Eserine sulfate, physostigmine sulfate] | -0.404
46 | CN1[C@@H]2CC[C@H]1C[C@@H](OC1c3ccccc3CCc3ccccc31)C2 [Deptropine citrate] | 1.46
47 | O=[N+]([O-])c1cc([As](=O)(O)O)ccc1O [Roxarsone] | -1.01
48 | O=c1[nH]c2ccccc2n1CCCN1CCC(n2c(=O)[nH]c3cc(Cl)ccc32)CC1 [Domperidone] | 1.92
49 | Cc1cccc(C)c1NC1=NCCCS1 [Xylazine] | 0.606
50 | Cc1cc(C(C#N)c2ccc(Cl)cc2)c(Cl)cc1NC(=O)c1cc(I)cc(I)c1O (stereo not given) [Closantel] | -1
51 | C=C(C)[C@@H]1[C@H]2OC(=O)[C@@H]1[C@]1(O)C[C@H]3O[C@]34C(=O)O[C@H]2[C@]14C [Picrotoxinin] | -0.88
52 | C[N+]1(C)[C@@H]2CC[C@H]1C[C@@H](OC(=O)C(CO)c1ccccc1)C2 (stereo not given in full) [Methylatropine nitrate] | 0.224
53 | Oc1ccc2c3c1O[C@H]1[C@@H](O)CC[C@@]4(O)[C@@H](C2)N(CC2CCC2)CC[C@]314 [Nalbuphine hydrochloride] | -0.32

Row | SMILES | LBPA endosome anti-LBPA integrated intensity (z-score)
54 | C[N+]12CCC(CC1)C(OC(=O)C(O)(c1ccccc1)c1ccccc1)C2 (stereo not given) [Clidinium bromide] | -0.195
55 | C#CCN(C)[C@H](C)Cc1ccccc1 [Selegiline hydrochloride] | -1.62
56 | NC(=O)C[S+]([O-])C(c1ccccc1)c1ccccc1 (stereo not given) [Modafinil] | -0.833
57 | CCN(CC)C(C)C(=O)c1ccccc1 (stereo not given) [Amfepramone hydrochloride] | 0.252
58 | CCC1(CC)C(=O)C=CNC1=O [Pyrithyldione] | -1.42
59 | CCCC(C)(COC(N)=O)COC(=O)NC(C)C (stereo not given) [Carisoprodol] | -0.835
60 | C[C@@H]1CN([C@H]2CC[C@](C#N)(c3ccc(F)cc3)CC2)CC[C@]1(C(=O)O)c1ccccc1 [Levocabastine hydrochloride] | -0.243
61 | CC(C)(N)Cc1ccccc1 [Phentermine hydrochloride] | 0.854
62 | C(#CCN1CCCC1)CN1CCCC1 [Tremorine dihydrochloride] | 0.485
63 | Clc1ccc(C(OCCN2CCCCC2)c2ccccc2)cc1 (stereo not given) [Cloperastine hydrochloride] | 1.44
64 | NCCC(O)C(=O)NC1CC(N)C(OC2OC(CN)C(O)[C@H](O)[C@@H]2N)[C@H](OC2O[C@H](CO)[C@@H](O)[C@@H]2O)[C@@H]1O (stereo not given in full) [Butirosin disulfate salt] | -0.99
65 | O=c1[nH]oc2c1CCNC2 [THIP Hydrochloride] | -1.24
66 | CC(=O)NC1CCSC1=O (racemic) [N-Acetyl-DL-homocysteine Thiolactone] | -0.898
67 | C[N+]1(C)CCCC(OC(=O)C(O)(c2ccccc2)c2ccccc2)C1 (stereo not given) [Mepenzolate bromide] | -0.861
68 | CCCC(C)C1(CC)C(=O)NC(=O)NC1=O (stereo not given) [Pentobarbital] | -1.58
69 | C[C@]12CC[C@@H](O)C[C@@H]1CC[C@@H]1[C@@H]2CC[C@]2(C)C(=O)CC[C@@H]12 [Androsterone] | -0.552
70 | CCC1(C)CC(=O)NC(=O)C1 [Bemegride] | -1.05
